Calls of active or inactive are those of the source.
Columns and labels:
[1] = small molecules captured by biotinylated probe aFSTL3 – biochemical, small-molecule microarray, fluorescence 635/667, stem cell growth factor project, primary screen (AID 1064); settings: higher = more signal;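 note: measures binding of the biotinylated anti-FSTL3 antibody to printed compounds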
[2] = binders from COS7 lysate, DM2A8 probe, primary screen, torsin A project, cell lysate, small-molecule microarray, fluorescence 635/667 (AID 1065); settings: higher = more signal, COS7 lysate expressing mutant human TOR1A
[3] = small molecules captured by biotinylated probe aFGF2 – biochemical, small-molecule microarray, fluorescence 635/667, stem cell growth factor project, primary screen (AID 1067); settings: higher = more signal;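 note: measures binding of biotinylated aFGF2 protein to printed compounds on slides; z-score merges feature fluorescence and signal-to-noise across triplicate slides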
[4] = small molecules captured by biotinylated probe aFGF10 – biochemical, small-molecule microarray, fluorescence 635/667, stem cell growth factor project, primary screen (AID 1071); settings: higher = more signal;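 note: score merges 667 nm spot intensity and signal to noise from triplicate slides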
[5] = biological target: Neurogenic locus notch homolog protein 2 (Homo sapiens) (UniProt Q04721); test: small molecules binding Notch2 protein – biochemical, small-molecule microarray, 635 nm fluorescence, stem cell growth factors, primary screen (AID 1073); settings: higher = more signal
Neurogenic locus notch homolog protein 2 (Homo sapiens), sequence (Q04721 whole entry, looked up, canonical isoform): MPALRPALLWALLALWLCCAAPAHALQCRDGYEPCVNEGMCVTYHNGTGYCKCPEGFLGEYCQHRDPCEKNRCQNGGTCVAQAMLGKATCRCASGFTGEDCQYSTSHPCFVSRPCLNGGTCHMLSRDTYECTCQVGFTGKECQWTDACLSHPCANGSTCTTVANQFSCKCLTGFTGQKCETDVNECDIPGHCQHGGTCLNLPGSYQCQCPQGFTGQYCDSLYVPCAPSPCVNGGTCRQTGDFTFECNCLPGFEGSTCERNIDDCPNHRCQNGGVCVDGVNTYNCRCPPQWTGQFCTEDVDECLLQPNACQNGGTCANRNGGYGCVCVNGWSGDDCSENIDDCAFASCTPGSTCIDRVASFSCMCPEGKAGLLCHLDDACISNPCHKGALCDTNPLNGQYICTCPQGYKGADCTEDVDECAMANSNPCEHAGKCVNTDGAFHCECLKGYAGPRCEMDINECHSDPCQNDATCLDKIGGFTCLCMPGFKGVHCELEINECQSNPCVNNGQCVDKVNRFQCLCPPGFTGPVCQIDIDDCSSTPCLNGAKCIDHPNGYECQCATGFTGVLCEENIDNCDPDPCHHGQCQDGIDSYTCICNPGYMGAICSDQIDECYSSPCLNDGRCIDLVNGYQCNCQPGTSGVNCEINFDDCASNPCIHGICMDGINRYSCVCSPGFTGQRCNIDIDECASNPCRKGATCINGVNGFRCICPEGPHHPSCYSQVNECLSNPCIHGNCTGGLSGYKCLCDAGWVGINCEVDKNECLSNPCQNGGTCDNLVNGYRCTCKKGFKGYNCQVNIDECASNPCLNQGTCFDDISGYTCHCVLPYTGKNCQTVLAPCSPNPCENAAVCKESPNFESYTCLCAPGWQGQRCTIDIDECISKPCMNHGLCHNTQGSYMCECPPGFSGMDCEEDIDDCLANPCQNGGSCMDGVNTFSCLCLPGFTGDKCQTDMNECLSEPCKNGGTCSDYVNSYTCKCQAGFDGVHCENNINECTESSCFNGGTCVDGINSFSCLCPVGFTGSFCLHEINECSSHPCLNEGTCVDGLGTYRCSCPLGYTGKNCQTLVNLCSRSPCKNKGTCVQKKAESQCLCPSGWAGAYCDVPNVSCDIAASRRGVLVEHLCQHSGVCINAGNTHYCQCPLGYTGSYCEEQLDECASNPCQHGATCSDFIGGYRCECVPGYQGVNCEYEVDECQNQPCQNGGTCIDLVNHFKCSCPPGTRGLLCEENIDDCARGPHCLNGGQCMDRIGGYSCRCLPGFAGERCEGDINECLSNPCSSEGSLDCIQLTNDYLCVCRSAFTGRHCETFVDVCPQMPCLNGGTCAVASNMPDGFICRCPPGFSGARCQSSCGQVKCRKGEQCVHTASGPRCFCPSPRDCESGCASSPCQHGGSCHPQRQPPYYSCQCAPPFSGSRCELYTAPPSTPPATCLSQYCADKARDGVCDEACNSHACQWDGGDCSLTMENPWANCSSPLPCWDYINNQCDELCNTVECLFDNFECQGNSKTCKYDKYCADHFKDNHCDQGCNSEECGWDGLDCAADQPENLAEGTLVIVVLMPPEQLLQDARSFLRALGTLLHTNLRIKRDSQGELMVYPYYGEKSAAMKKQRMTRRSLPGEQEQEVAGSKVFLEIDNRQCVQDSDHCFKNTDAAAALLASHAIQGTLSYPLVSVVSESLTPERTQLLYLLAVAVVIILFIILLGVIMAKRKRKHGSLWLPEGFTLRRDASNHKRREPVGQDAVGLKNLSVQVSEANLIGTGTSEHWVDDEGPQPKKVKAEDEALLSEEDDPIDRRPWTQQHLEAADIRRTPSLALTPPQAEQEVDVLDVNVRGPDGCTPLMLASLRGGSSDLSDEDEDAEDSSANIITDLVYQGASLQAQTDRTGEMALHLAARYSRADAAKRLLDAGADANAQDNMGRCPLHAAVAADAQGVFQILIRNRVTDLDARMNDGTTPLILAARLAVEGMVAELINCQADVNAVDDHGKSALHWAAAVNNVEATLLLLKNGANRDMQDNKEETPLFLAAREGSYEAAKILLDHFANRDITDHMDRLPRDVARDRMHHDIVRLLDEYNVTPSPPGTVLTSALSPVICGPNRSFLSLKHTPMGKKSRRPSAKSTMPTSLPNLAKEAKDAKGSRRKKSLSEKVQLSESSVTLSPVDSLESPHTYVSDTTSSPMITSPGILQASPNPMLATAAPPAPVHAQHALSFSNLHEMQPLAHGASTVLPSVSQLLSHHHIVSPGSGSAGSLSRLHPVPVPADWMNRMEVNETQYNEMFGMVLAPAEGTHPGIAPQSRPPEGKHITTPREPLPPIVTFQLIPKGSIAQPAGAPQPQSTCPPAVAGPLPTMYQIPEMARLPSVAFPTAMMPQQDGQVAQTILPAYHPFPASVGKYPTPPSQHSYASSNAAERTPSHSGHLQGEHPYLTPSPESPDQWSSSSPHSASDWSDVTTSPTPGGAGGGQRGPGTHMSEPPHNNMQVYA

[6] = biological target: Pro-neuregulin-1, membrane-bound isoform (Homo sapiens) (UniProt Q02297); test: small molecules binding neuregulin-1 protein – biochemical, small-molecule microarray, fluorescence 635/667, psychiatric disease protein project, primary screen (AID 1075); settings: NRG1 binding, 635 nm fluorescence, higher = more signal;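 note: score combines 667 nm spot fluorescence with signal to noise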
Pro-neuregulin-1, membrane-bound isoform (Homo sapiens), sequence (Q02297 whole entry, looked up, the tested form may be a part, canonical isoform): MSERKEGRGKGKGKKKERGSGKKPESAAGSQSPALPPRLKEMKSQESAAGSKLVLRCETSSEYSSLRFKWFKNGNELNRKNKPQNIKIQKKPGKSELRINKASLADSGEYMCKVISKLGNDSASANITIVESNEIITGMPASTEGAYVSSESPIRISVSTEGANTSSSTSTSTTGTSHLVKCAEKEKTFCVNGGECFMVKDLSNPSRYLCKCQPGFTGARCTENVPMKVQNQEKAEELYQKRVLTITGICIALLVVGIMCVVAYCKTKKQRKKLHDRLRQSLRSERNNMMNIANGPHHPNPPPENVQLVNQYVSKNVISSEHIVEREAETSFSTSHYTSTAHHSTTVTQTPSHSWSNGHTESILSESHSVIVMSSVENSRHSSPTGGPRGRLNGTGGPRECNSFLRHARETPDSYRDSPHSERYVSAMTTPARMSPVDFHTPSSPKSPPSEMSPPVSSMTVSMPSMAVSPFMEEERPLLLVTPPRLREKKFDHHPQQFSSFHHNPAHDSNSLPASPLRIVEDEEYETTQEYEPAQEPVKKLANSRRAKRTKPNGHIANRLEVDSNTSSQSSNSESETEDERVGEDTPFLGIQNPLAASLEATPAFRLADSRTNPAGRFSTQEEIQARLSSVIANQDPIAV

[7] = system: Neuregulin-1 EGF-like domain; test: small molecules binding NRG1 EGF domain – biochemical, small-molecule microarray, 635 nm fluorescence, primary screen (AID 1081); settings: higher = more signal;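 note: binding of the protein to compounds printed on small-molecule microarray slides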
[8] = FRG1 expression reporter modulators in myotubes – cell-based, C2C12 myotubes, firefly/Renilla luciferase, luminescence, FRG1 inhibition for FSHD, primary screen (AID 1084); settings: FRG1 promoter luciferase, higher = more signal, called active from +8 up or from −8 down
[9] = small molecules captured by biotinylated probe aFST – biochemical, small-molecule microarray, fluorescence 635/667, stem cell growth factor project, primary screen (AID 1086); settings: higher = more signal;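 note: score merges 667 nm fluorescence with signal-to-noise of each printed compound spot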
[10] = binders of probe aHhip on microarray, primary screen, stem cell growth factor project, biochemical, small-molecule microarray, fluorescence 635/667 (AID 1087); settings: higher = more signal;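 note: score merges spot fluorescence at 667nm with spot signal to noise ratio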

Which composite z-score [1] does the source give for `O=C1O[C@H](c2ccccc2)[C@H](c2ccccc2)N2[C@H]1[C@@H](C(=O)N1CCCCCCC1)[C@]1(C(=O)Nc3ccc(C#CC4=CCCCC4)cc31)[C@H]2c1ccc(OCCO)cc1` here?
Its composite z-score is 3.55.

What about the composite z-score [2] of the same compound?
The composite z-score was 2.01.

And the composite z-score [3]?
Its composite z-score is 0.917.

What about the composite z-score [4] of the same compound?
The composite z-score was 0.965.

And the composite z-score [5]?
Its composite z-score is 1.6.

What about the composite z-score [6] of the same compound?
The composite z-score was 2.38.

And the composite z-score [7]?
Its composite z-score is 1.3.

What about the z-score [8] of the same compound?
The z-score was 0.677 (inactive).

What about the composite z-score [9] of the same compound?
The composite z-score was 3.36.

And the composite z-score [10]?
The composite z-score was 3.42.

Which composite z-score [1] does the source give for `C=C(COC)/C(=C/C[C@@H](OC(=O)c1ccncc1)c1ccc(CO)o1)c1cc(C(=O)OC)ccc1OC` here?
Its composite z-score is -0.496.

And the composite z-score [2]?
The composite z-score was 0.699.

What about the composite z-score [3] of the same compound?
The composite z-score was -0.0451.

What about the composite z-score [4] of the same compound?
Its composite z-score is 0.833.

What about the composite z-score [5] of the same compound?
Its composite z-score is 1.38.

What about the composite z-score [6] of the same compound?
The composite z-score was 0.97.

What about the composite z-score [7] of the same compound?
Its composite z-score is 1.26.

What about the z-score [8] of the same compound?
The z-score was -1.38 (inactive).

And the composite z-score [9]?
Its composite z-score is 0.458.

What about the composite z-score [10] of the same compound?
Its composite z-score is -0.0994.

For `C=C(COC)/C(=C/C[C@H](OC(C)=O)c1ccc(CO)o1)c1cc(C(=O)OC)ccc1OC`, which composite z-score [1] is on record?
Its composite z-score is -0.113.

And the composite z-score [2]?
The composite z-score was 0.183.

And the composite z-score [3]?
The composite z-score was -0.129.

What about the composite z-score [4] of the same compound?
Its composite z-score is 0.779.

And the composite z-score [5]?
Its composite z-score is -0.925.

What about the composite z-score [6] of the same compound?
The composite z-score was 0.0136.

And the composite z-score [7]?
The composite z-score was 0.7.

What about the z-score [8] of the same compound?
The z-score was 0.0728 (inactive).

What about the composite z-score [9] of the same compound?
Its composite z-score is -0.0787.

And the composite z-score [10]?
The composite z-score was 0.0749.

What does the source list for `C[C@H]1C2[C@H](Cc3ccccc3)NC(=O)[C@]23C(=O)N[C@H](Cc2ccccc2)C(=O)N2CCC[C@H]2C(=O)NC/C=C\C/C=C/C3[C@@H]2O[C@]12C` (stereo not given in full)?
composite z-score [1]: -0.4; composite z-score [2]: -0.217; composite z-score [3]: -0.0439; composite z-score [4]: 0.293; composite z-score [5]: 0.451; composite z-score [6]: 0.455; composite z-score [7]: -0.473; z-score [8]: 1.59 (inactive); composite z-score [9]: 0.0114; composite z-score [10]: -0.236

Which composite z-score [1] does the source give for `O=C1c2ccccc2[C@](Cc2ccccc2I)(C(=O)NCCN2CCOCC2)[C@H](c2ccc(CO)cc2)N1Cc1ccccc1Cl` here?
The composite z-score was 0.118.

And the composite z-score [2]?
The composite z-score was 0.469.

And the composite z-score [3]?
Its composite z-score is 0.07.

And the composite z-score [4]?
The composite z-score was 0.915.

What about the composite z-score [5] of the same compound?
Its composite z-score is 1.13.

And the composite z-score [6]?
The composite z-score was 1.24.

And the composite z-score [7]?
Its composite z-score is 1.29.

What about the z-score [8] of the same compound?
The z-score was -1.96 (inactive).

What about the composite z-score [9] of the same compound?
The composite z-score was 0.511.

And the composite z-score [10]?
Its composite z-score is 0.0274.

For `O=C1C2C=CC(C(O)Cc3ccccc3)N(n3cnnc3)C2C(=O)N1Cc1ccccc1` (stereo not given), which composite z-score [1] is on record?
The composite z-score was 0.442.

And the composite z-score [2]?
Its composite z-score is -0.0532.

What about the composite z-score [3] of the same compound?
The composite z-score was 0.038.

And the composite z-score [4]?
Its composite z-score is 0.426.

And the composite z-score [5]?
The composite z-score was 1.43.

And the composite z-score [6]?
The composite z-score was 0.489.

And the composite z-score [7]?
The composite z-score was 0.984.

What about the z-score [8] of the same compound?
The z-score was 0.793 (inactive).

And the composite z-score [9]?
Its composite z-score is 0.307.

And the composite z-score [10]?
The composite z-score was -0.186.
